# According to article PMC5540273 (PLoS ONE, 2017):
# Tests used:
# Conditions in all cases: concentration: 1 μM, replicates: in singlicate; n = 1
# MEK2 = test system: T1, MEK2
# T1 construct: gene MAP2K2
# MEK3 = test system: T2, MEK3
# T2 construct: gene MAP2K3
# MEK4 = test system: T3, MEK4
# T3 construct: gene MAP2K4
# MEK5 = test system: T4, MEK5
# T4 construct: gene MAP2K5
# MEK6 = test system: T5, MEK6
# T5 construct: gene MAP2K6
# MELK = test system: MELK
# MERTK = test system: MERTK
# MET = test system: MET
# MINK = test system: T6, MINK
# T6 construct: gene MINK1
# MKK7 = test system: MKK7
# MKNK1 = test system: MKNK1
# MKNK2 = test system: MKNK2
# MLCK = test system: T7, MLCK
# T7 construct: gene MYLK3
# MLK1 = test system: T8, MLK1
# T8 construct: gene MAP3K9
# MLK2 = test system: MLK2
# MLK3 = test system: MLK3
# MRCKA = test system: MRCKA
# MRCKB = test system: T9, MRCKB
# T9 construct: gene CDC42BPB
# MST1R = test system: MST1R
# MST1 = test system: T10, MST1
# T10 construct: gene STK4
# 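Note: KINOMEscan kinase panel screen.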
Structure (SMILES),%Inh (MEK2) [%],%Inh (MEK3) [%],%Inh (MEK4) [%],%Inh (MEK5) [%],%Inh (MEK6) [%],%Inh (MELK) [%],%Inh (MERTK) [%],%Inh (MET) [%],%Inh (MINK) [%],%Inh (MKK7) [%],%Inh (MKNK1) [%],%Inh (MKNK2) [%],%Inh (MLCK) [%],%Inh (MLK1) [%],%Inh (MLK2) [%],%Inh (MLK3) [%],%Inh (MRCKA) [%],%Inh (MRCKB) [%],%Inh (MST1R) [%],%Inh (MST1) [%]
COc1cccc(NC(=O)NC2CCN(c3ccnc(Nc4ccc(F)cc4)n3)C2)c1 (stereo not shown) [GSK1379721],22,0,26,86,0,8,14,0,0,0,23,0,0,0,0,0,6,0,28,0
Fc1cc(Cl)ccc1Nc1ccnc2cc(-c3ccc(CN4CCCCC4)o3)ccc12 [GW560116],100,0,32,83,2,9,0,0,19,0,0,11,0,0,0,0,6,3,16,0
CS(=O)(=O)c1ccc(-c2c(-c3ncn[nH]3)sc(N3CCOCC3)c2C#N)cc1,0,0,0,16,0,5,0,0,21,10,0,0,13,0,51,15,0,16,29,24
CC1=C(C(=O)Nc2cc3cn[nH]c3cc2F)C(c2ccc(C(F)(F)F)cc2)CC(=O)N1 (stereo not shown) [GSK429286],0,23,15,8,0,0,13,0,0,48,0,19,17,0,0,0,1,23,36,0
Cc1ccc(NC(=O)Nc2cc(C(C)(C)C)nn2-c2ccccc2)cc1 [GSK1014915],0,0,12,2,0,26,15,0,0,0,28,91.9,2,0,0,12,23,8,41,52
CC(=O)Nc1nc2cnc(Nc3cc(NC(=O)c4cccc(CCC#N)c4)ccc3C)nc2s1,0,3,25,2,12,0,12,7,4,0,3,0,0,2,15,13,0,0,21,5
Nc1ncnc2[nH]c(-c3ccccc3)nc12 [AH5015],0,1,13,50,0,0,0,0,4,0,0,39,0,11,5,4,0,0,3,100
Cc1cc(N2Cc3ccccc3C2)nc(Nc2ccc(S(=O)(=O)N3CCOCC3)cc2)n1.Cl [GSK1669917],0,0,0,9,0,0,9,0,20,0,0,0,0,0,0,15,1,0,0,0
CN1C(=O)C(Nc2ccc(Cl)c(C(=O)O)c2)=C(c2ccc(Cl)cc2)C1=O [SB-404290],21,3,26,0,0,4,11,0,10,0,0,10,0,0,0,4,13,0,19,12
CN(C)CCN(C)C(=O)c1cc(-c2ccncc2)c(-c2ccc(Cl)c(O)c2)o1.Cl.Cl [SB-710397],0,0,0,48,0,9,24,0,46,14,2,1,12,0,0,0,17,2,42,0
O=C(O)COc1ncnc2cc(-c3ccc4[nH]ncc4c3)sc12,7,17,37,38,0,21,0,1,12,0,8,13,1,10,4,0,0,0,25,73
O=C(Nc1n[nH]c2nc(-c3nccs3)c(Br)cc12)C1CCCC1 [SB-742609],0,0,30,39,0,0,44,5,0,0,31,31,39,9,12,0,0,0,27,3
COc1ccc(CNC(=O)NC2CCN(c3ccnc(Nc4cc(OC)c(OC)c(OC)c4)n3)C2)cc1 (stereo not shown) [GSK1379748],0,0,6,98.4,0,0,36,9,0,0,8,30,0,0,21,23,34,0,29,0
Cc1cccc(-c2nc(C)cc(Nc3ccncc3)n2)n1 [GSK257997],0,0,32,8,0,0,18,0,6,0,0,0,0,0,0,39,34,81,35,8
